Measurements from the supplement of paper PMC11417369.
± gives the standard deviation of the averaged measurements. Whole data set: some 25,000 sequences, median “ln(normalized median fluorescence intensity)” near 8.6, cut for the highest 2% near 10. The sample as a whole holds a higher share of the highest values than the screen did.

Tested on: PfAP2-EXP AP2 domain (GST-tagged)
Experiment: gcPBM binding intensity (ln(normalized median fluorescence intensity)); higher = stronger DNA binding
Outline: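 The highest Masliner-normalised natural-log median intensity across replicate spots of either probe orientation is reported as binding intensity. GST-tagged P. falciparum DNA-binding domains expressed in E. coli were applied for 1 h to an Agilent 4 × 180k array of primer-extended double-stranded 36-bp intergenic genomic probes plus negative controls, and bound protein was detected with Alexa488 anti-GST antibody and scanned at 488 nm.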

Sequence | gcPBM binding intensity (ln)
TTTAATAATATAATGTGTACTTAAAAATTTATATAT [XGTACX_site5821] | 8.29 ± 0.21
GTAATTTTTTTCTATACACACATATATATAATATAT [CACACA_site2655] | 8.74 ± 0.32
TAAATAAATATATATACACACATATATATATATATA [CACACA_site598] | 10.1 ± 0.36
TACAATTCGTAATACACACACATATAAATAAATATT [CACACA_site7720] | 8.44 ± 0.38
ATATATATATATATATGTACATATTTTAATAATTAA [XGTACX_site8549] | 10.2 ± 0.23
TCAAAAATAAAGATCACACATATATATATATATATA [CACACA_site4381] | 10.2 ± 0.35
AAATATAATAACGAACGTACTTATTATAATTTGTAA [XGTACX_site2342] | 8.32 ± 0.25
TATTCTAGTCTGCTTACACACATATTTATATTTATA [CACACA_site7432] | 8.81 ± 0.54
AGTATATAAAATACTGTATCGATGGGGGAGGGCGCA [CACACA_negctrl_site1612] | 9.97 ± 0.23
TATCGACATTTCATTTGTACATATATACATATATTT [XGTACX_site3346] | 8.64 ± 0.42
TATATATATATATAAACACACATAAATATAAATATA [CACACA_site1121] | 10 ± 0.37
AATAAATAAATAAGTACACACATATATATATATATA [CACACA_site284] | 10.2 ± 0.6
ATATTCATATATACTTCACACACATTTTATCATTCA [CACACA_site8784] | 8.71 ± 0.39
AAATAATAAATTATAACACACATATATATATATATA [CACACA_site4045] | 10 ± 0.47
ATATTTGCCCAAGATAGTACATATATATATATATAT [XGTACX_site7756] | 10.2 ± 0.24
TACATTTAAAAAAAAACACACATATATATATATATA [CACACA_site2535] | 10.3 ± 0.33
ATTATATATGTATAAATATGCTATATATATATATAT [GTGCAC_negctrl_site430] | 10.3 ± 0.17
CATATATAGATATATACACACATACATACATACATA [CACACA_site7748] | 8.55 ± 0.38
TCATTCCATACTTTAACACACAAATATATTTAATCC [CACACA_site145] | 8.76 ± 0.53
TAAAAAATAAAATACACACACATATATATATATATA [CACACA_site1323] | 10.2 ± 0.64
TGTTAATTTCATTTTCTACACACCTATCCTTTTTTT [CACACA_site8157] | 8.88 ± 0.47
AGAGGGGAAAACATGATGCACTAGTATAACCAAGAA | 9.22 ± 0.34
TGTTATATGTTCAAATGTACAAATCATATACATGTT [XGTACX_site3192] | 8.45 ± 0.38

Sequence | gcPBM binding intensity (ln)
AAAAAAAAAAAAAAAAAAAAAAAAAAAATTCTATAT [GTGCAC_negctrl_site468] | 9.28
ATATAATATATTTTCACACATATTTTATGATGATAA [CACACA_site5614] | 8.3 ± 0.42
TATATATATACATACATACACACATATATATATATA [CACACA_site4109] | 10.1 ± 0.67
ATGTATATATATATATGTACATATTTTTTATATGTA [XGTACX_site441] | 8.29 ± 0.25
CAACACTTAGATTTTAAGTTCACTGGTTAATATATA [CACACA_negctrl_site707] | 8.12 ± 0.4
ATTAAAATCATATACACACCCATATATATATATATA [CACACA_site5050] | 10.1 ± 0.34
TCGAACATTAACATAACACACATATAGATTTATATA [CACACA_site7380] | 8.29 ± 0.42
GTAATTTTATATGGTTGTACATATATATATATATAT [XGTACX_site6659] | 10.2 ± 0.18
GTACAAATGTTGTGTATATATACACACATACATATA [XGTACX_negctrl_site276] | 8.69 ± 0.33
TTATATGGATATACAGTGCATATATACATATAAGTG | 8.61 ± 0.26
ATATGTGTTAAAAATGCACACAAAAAAATATACATA [CACACA_site7988] | 8.69 ± 0.49
AAAATTATATTTTATAGAAATTTAAATAAATATATA [GTGCAC_negctrl_site199] | 8.01 ± 0.38
ATTCATCCAATAATGTGAATTATCATGATAAACTTA [TGCATGCA_negctrl_site406] | 8.26 ± 0.43
AATGTGCTCGCTATTACACACTCATTGGGATAAACT [CACACA_site7043] | 8.56 ± 0.4
TAACTAAGGAATAATACACACAGAAATATAGATTTA [CACACA_site6293] | 8.41 ± 0.42
ATTTTGTTATGAAACACACACATATATATATATATA [CACACA_site3650] | 10.2 ± 0.18
AATAATAATAGTAATATGTACATATATATATATATA [TGCATGCA_negctrl_site542] | 10.1 ± 0.33
AAAAATTAGAAACACACACACATATATATATATATT [CACACA_site1042] | 8.71 ± 0.22
AAGTTTTTTTCTTTTTTTCTCTCTTTTTTTTTTTTT [XGTACX_negctrl_site613] | 8.19 ± 0.51
TCCATATGCAAACTGGTGCACAAGTAGCTTTTATAT | 8.99 ± 0.3
TATAGCATAAATATGTGTACATATTTATATGATATT [XGTACX_site6333] | 8.37 ± 0.28
ACAGCTCTAGGACATGCATGTTATATAGAAAAAGAG [TGCATGCA_site703] | 9.59 ± 0.32
AAAACATACATATATACACACATATATATATATATA [CACACA_site1852] | 10.2 ± 0.23

Sequence | gcPBM binding intensity (ln)
AACATTATAAGACACACACACACATATATATATATA [CACACA_site8259] | 10.1 ± 0.39
AAAATATATATAAATGCATGCATAATGAAATATATA [TGCATGCA_site39] | 9.95 ± 0.21
TTTTATTATATATATTGTACATATATTTTTATTTTT [XGTACX_site1564] | 8.62 ± 0.33
TATAAACGTATAATATGTACACACACATATATACAA [XGTACX_site1686] | 8.43 ± 0.32
AAAAAAAAAAAACATACACACATACATACATATATA [CACACA_site8222] | 8.48 ± 0.4
ATAAAAAAAAATAGCACACATAAATATATTATATAT [CACACA_site767] | 8.66 ± 0.35
TGTGCACGTTCTGTGACACACATTTAAATGTGCTTA [CACACA_site176] | 8.62 ± 0.35
TATATATATATATATTGTACATATATTATTATATAT [XGTACX_site7447] | 10.2 ± 0.57
ATTTTCATGATAAAGGTGCAATTATTTTTATAAGAA | 8.74 ± 0.13
AACATATTTTTAAATACACACACATAAAAAAAAAAA [CACACA_site8279] | 8.59 ± 0.5
TGGAAAATTATTAACACACACATATAAATATATATA [CACACA_site46] | 8.4 ± 0.45
GAATTAATTTTAAAACGTACATGGGTGTATTTACAC [XGTACX_site5939] | 8.86 ± 0.3
ATTTATTTTATTTTCACACACAAAAATAAATATCCG [CACACA_site2414] | 8.44 ± 0.44
ACATATTAATTATAAAGTACATATATATATATATAT [XGTACX_site4540] | 10.3 ± 0.18
TTTTAATAATATGGATGTACATAAAAATAAATAAAT [XGTACX_site7937] | 9.04 ± 0.38
ATAAAATAAAATAAAAGTACATAAATATATATATAT [XGTACX_site6110] | 9.83 ± 0.28
TAAAAATCCACAAGCACACAAATGTACATATATATA [CACACA_site2462] | 8.71 ± 0.24
ATATATATATATATATGTACATATATTTTTATTTAT [XGTACX_site3508] | 10.3 ± 0.26
TGGTATATAAAACACACACACATATGTATTTATATA [CACACA_site4665] | 8.54 ± 0.38
AGTGAAATTTTAGTCACACAGTTTTATCTTTAAGAA [CACACA_site5202] | 8.12 ± 0.52
AATGTAAAATATATGTGTACATATGTTTATATATAT [XGTACX_site2216] | 8.71 ± 0.23
AAAAAAAAAATATGTACACACATATAAAATACATAA [CACACA_site6869] | 8.56 ± 0.3
ATATATATATATGTATGTACATATTTTTTTTAACAC [XGTACX_site8475] | 9.93 ± 0.4

Sequence | gcPBM binding intensity (ln)
TATATATATATATATACACACTATATAATTCAAACA [CACACA_site4712] | 10.1 ± 0.33
TTGGTGATATTTTTCTCACACATTTACCAGAGATGT [CACACA_site4684] | 8.44 ± 0.37
ATAAAAAAATAAATTAGTACATATATATATATATAT [XGTACX_site6971] | 10.1 ± 0.35
TTTTTTTTTTCTCCTGCATGCAGCATTTATATATTA [TGCATGCA_site390] | 10.3 ± 0.13
TATAAATGATTAATTTGTACATATTTTACTTAATTG [XGTACX_site5271] | 8.18 ± 0.37
GGATAAAATGCTACGAGTACATAAGCATTTTTCCCT [XGTACX_site7796] | 8.73 ± 0.35
CCCACTAAAAAACACACACACACACCCATATATATA [CACACA_site6140] | 8.98 ± 0.31
CTTTGTAGTTGGTCCACACACATATCTGGAAGAATA [CACACA_site4834] | 8.54 ± 0.39
CAATTATTGTAATGCATGCACTGAATATAAAAAGAA | 10.3 ± 0.23
TCGTCACTTTAATATTGTACATATATATATATATAT [XGTACX_site8046] | 10.3 ± 0.13
AAGAAAAGCAAACAAGTGCATAATAACAAAAAAAAT [GTGCAC_site9725] | 9.13 ± 0.46
TTTTGCTTTTTTTTTCTTTTTTGTTTTATATATATT [CACACA_negctrl_site103] | 8.51 ± 0.53
CACAGACACCCATACACACACATACCCATATATATA [CACACA_site5023] | 8.79 ± 0.32
TATTAATTATATTTATGTACATAATCATATTATTAT [XGTACX_site7938] | 8.55 ± 0.35
ATATAAGTACGGCATGCATGCACATTTTTTTATTCC [TGCATGCA_site101] | 10.3 ± 0.23
AAGTTGGAAAGGTTATGTACTTATTTTTTAAAATAA [XGTACX_site204] | 8.27 ± 0.45
AATAATATACCTCTTGTGCACATATTAAAAGTTCAT [GTGCAC_site9536] | 8.97 ± 0.22
TTTTATGATTGACACACACACAAAAAAAAAAAAAAA [CACACA_site7860] | 8.2 ± 0.43
TCAAAAATGAGTTACACACACACATATATATATATA [CACACA_site2229] | 10.2 ± 0.47
AGAATAAATAAATATTGTACATATAAAATATATATA [XGTACX_site896] | 8.39 ± 0.35
TACGTTCTGATATATACACACCTGGTATTAATTATG [CACACA_site7113] | 8.93 ± 0.46
